Screening data: PubChem, National Center for Advancing Translational Sciences (NCATS)
Most compounds without a hit are left out; they make up all but 4.7% or so of the library.
GPR32 ag: agonists of human resolvin D1 receptor DRV1 (GPR32); activation, % at 76.9 µM; CHO-K1 GPR32 beta-arrestin PathHunter luminescence, 90 min; zero percent set by DMSO-only wells; 48,000 compounds, 2.5% hits;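 active means activation of at least 60% and not above a set upper limit, about 1 call in 100 departs from these limits; inconclusive means activation of 40% to 60%, or above that upper limit; inactive means activation under 40%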
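GPR32 activation in stably transfected CHO-K1 cells, detected as beta-arrestin recruitment by enzyme-fragment complementation. Compound exposure: 90 min, 37 °C.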
NTMT1 inh: inhibitors of human N-terminal methyltransferase NTMT1; Q9BV86; NTMT1 MTase-Glo SAH luminescence, purified enzyme; Potency, µM (titrated, usually from 114 µM), hits mostly inhibitors; 59,000 compounds, 2.5% hits; further: nearly all actives have a fitted effect of over 65% in size
Target sequence (Q9BV86 whole entry, looked up): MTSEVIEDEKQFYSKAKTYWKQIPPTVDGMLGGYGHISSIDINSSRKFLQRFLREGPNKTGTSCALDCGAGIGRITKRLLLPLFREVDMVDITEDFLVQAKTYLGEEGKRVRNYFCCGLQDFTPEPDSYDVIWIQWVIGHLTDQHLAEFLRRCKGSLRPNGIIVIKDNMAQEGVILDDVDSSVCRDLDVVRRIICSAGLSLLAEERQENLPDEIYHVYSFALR
HTT-AS act: activators of huntingtin-antisense promoter activity; HEK293 HTT-AS promoter firefly luciferase reporter, 24 h; response scale: percent change from vehicle, -100% = no light; Potency, µM (top dose mostly 57.5 µM), most hits filed as activators; 48,000 compounds, 0.24% hits; AID 1508624; further: nearly all actives have a fitted effect of over 55% in size
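Quantitative HTS used concentration series of up to 57.5 uM final on HEK293 luciferase reporter cells, 24 h at 37 degrees C. Readout was Dual-Glo firefly luminescence.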
HTT prom inh: HTT promoter inhibition; 48,000 compounds, 0.93% hits; HEK293 HTT promoter firefly luciferase reporter, 24 h; Potency, µM (top dose mostly 57.5 µM), hits mostly inhibitors; further: nearly all actives have a fitted effect of over 50% in size
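HEK293 Fluc reporter, 2,500 cells/well, 24 h pre-culture; cpds up to 57.5 uM final, 24 h 37 degrees C; Dual-Glo, 10 min RT; normalized vehicle = 0%, zero RLU = -100%.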
FH mod: Identification of activators of human fumarate hydratase by quantitative high-throughput screening; 54,000 compounds, 0.22% hits; Fumarate hydratase, mitochondrial (Homo sapiens), P07954; Potency, µM (doses to about 79.9 µM), most hits filed as inhibitors; AID 1347055, 2019; FH coupled MDH/diaphorase resazurin fluorescence, 15 min; further: the screen sought activators but most active calls are inhibition curves; nearly all actives have a fitted effect of over 45% in size
Target sequence (P07954 whole entry, looked up): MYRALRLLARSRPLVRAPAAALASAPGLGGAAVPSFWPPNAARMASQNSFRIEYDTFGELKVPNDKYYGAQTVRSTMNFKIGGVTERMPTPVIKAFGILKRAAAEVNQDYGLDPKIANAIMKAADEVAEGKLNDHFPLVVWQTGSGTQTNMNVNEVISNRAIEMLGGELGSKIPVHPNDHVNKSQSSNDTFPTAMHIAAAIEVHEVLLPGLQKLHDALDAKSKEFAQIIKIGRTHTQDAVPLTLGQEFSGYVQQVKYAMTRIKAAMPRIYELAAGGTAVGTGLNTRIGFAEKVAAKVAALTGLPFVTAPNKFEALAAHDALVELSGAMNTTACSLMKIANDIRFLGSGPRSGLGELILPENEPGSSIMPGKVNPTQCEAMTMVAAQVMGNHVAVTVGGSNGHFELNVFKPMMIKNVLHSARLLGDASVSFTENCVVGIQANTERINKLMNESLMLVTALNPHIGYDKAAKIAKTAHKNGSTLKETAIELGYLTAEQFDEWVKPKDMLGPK
GALC G270D act: galactocerebrosidase G270D activity enhancement, cell-based; AID 1159614; 145M-Twi-hGALC-G270D cells, HMU-beta-Gal fluorescence, 48 h; 45,000 compounds, 0.1% hits; Potency, µM (highest dose often 57.5 µM), usual class: activators; P54803; further: nearly all actives have a fitted effect of over 65% in size
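qHTS, 1536-well; 145M-Twi-hGALC-G270D cells (WT line also made) in DMEM/F12 + 10% FBS; compound incubation on live cells; HMU-β-gal 0.1 mM final, pH 5.2, NaTC; carbonate stop; fluorescence increase = enhanced residual activity.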
Large screens that a line does not name were inactive; ! = not active in a repeat. Unless noted, the call rests on the fitted dose curve; in most records, active means well fitted curve in the direction sought with a large enough effect; inconclusive means small, poorly fitted or top-dose-only effect, or another doubt; inactive means no such curve, though single readings can be large; an effect the other way counts as inactive or inconclusive.

Cc1ccc(C)c(NC(=O)N(C)CCc2c(C)nn(C)c2C)c1	none
C=C1CCC2[C@](C)(CO)CCC[C@@]2(C)[C@@H]1CCC1=CCOC1=O (stereo not given in full)	none (no result: GPR32 ag, HTT-AS act, HTT prom inh, GALC G270D act)
Cn1cc(C2=C(c3cn(CCCSC(=N)N)c4ccccc34)C(=O)NC2=O)c2ccccc21	NTMT1 inh 3.2µM (no result: GPR32 ag, HTT-AS act, HTT prom inh, GALC G270D act)
CCS(=O)(=O)c1cccc(C(=O)Nc2ccc(-c3nc4ccccc4s3)c(O)c2)c1	GPR32 ag 61, NTMT1 inh inconclusive, HTT prom inh inconclusive
Cc1ccc(-c2cc(NC(=O)COc3ccc(Cl)c(C)c3)on2)cc1	none
CC(C)NC(=O)C1CCC(n2c(NC(=O)c3ccc(F)cc3)nc3ccc(CN4CCC(C(C)(C)O)CC4)cc32)CC1 (stereo not given)	none (no result: GPR32 ag, HTT-AS act, HTT prom inh, FH mod, GALC G270D act)
Cc1cccc(C(=O)Nc2ccc3nc(SCCOc4ccccc4)sc3c2)c1	none
COc1ccccc1[C@@H]1C2=C(CC(C)(C)CC2=O)Nc2n[nH]c(C(F)(F)F)c21	NTMT1 inh inconclusive (no result: GPR32 ag, HTT-AS act, HTT prom inh, GALC G270D act)
Cn1ccc2cc3c(cc21)CCN3C(=O)Nc1cccnc1	NTMT1 inh 79µM!, HTT-AS act inconclusive, FH mod inconclusive
C#CC(C)(CC)NC(=O)Cn1nnc(-c2ccc(OCc3ccccc3F)cc2)n1 (stereo not given)	GPR32 ag 91
COc1ccc2c(CNC3CCC(C)CC3)c(C(=O)O)n(Cc3ccc(F)cc3)c2c1 (stereo not given)	GPR32 ag 91, FH mod inconclusive
Oc1c(C(c2ccccc2Cl)N2CCN(Cc3ccccc3)CC2)sc2nc(-c3ccco3)nn12 (stereo not given)	GPR32 ag 94
Cc1cccc(C)c1NC(=O)CN(C)S(=O)(=O)c1ccc2[nH]c3c(c2c1)CCCC3	GPR32 ag 62, NTMT1 inh inconclusive
COC(=O)c1ccccc1NC(=O)Cn1nnc(-c2ccc(OC)cc2)n1	none
COc1ccc(C2Nc3ccccc3C(=O)N2Cc2ccc(C(F)(F)F)o2)cc1COc1c(C)cccc1C (stereo not given)	none (no result: GPR32 ag, HTT-AS act, HTT prom inh, FH mod, GALC G270D act)
CSc1ccc(CCNC(=O)C(C)n2nc(C)c3c(C)n(-c4ccccc4)nc3c2=O)cc1 (stereo not given)	HTT prom inh inconclusive
COc1ccc(NC(=O)CCc2nnc3n(C)c(=O)c4sccc4n23)cc1	none
CN1CCCN(C(=O)c2cccc(-c3ccc(/C=C4/C(=O)Nc5ccc(Cl)cc54)o3)c2)CC1	NTMT1 inh 11µM (no result: GPR32 ag, HTT-AS act, HTT prom inh, FH mod, GALC G270D act)
COc1cccc(Cn2c(=O)cc(C)c3c(C)nn(C)c32)c1	GPR32 ag 79, NTMT1 inh inconclusive, HTT prom inh inconclusive
Cc1ccc(S(=O)(=O)N2CCCc3cc(NS(=O)(=O)c4ccc(C)c(C)c4)ccc32)cc1	HTT prom inh inconclusive
O=C(Nc1ccc(-c2nc3ccccc3[nH]2)cc1)Nc1ccc2c(c1)OCCO2	none (no result: GPR32 ag, HTT-AS act, HTT prom inh, FH mod, GALC G270D act)
COc1ccc(C(=O)Nc2ccc(-c3nc4ccccc4s3)cc2C)cc1Cl	HTT-AS act 1µM
Cc1ccc(OCCn2c(CCNC(=O)COc3ccccc3Br)nc3ccccc32)cc1	none (no result: GPR32 ag, HTT-AS act, HTT prom inh, FH mod, GALC G270D act)
CC(C)(C)S(=O)(=O)c1ccc2nccc(Nc3n[nH]c4ccc(F)cc34)c2c1	none (no result: GPR32 ag, HTT-AS act, HTT prom inh, FH mod, GALC G270D act)
O=C(NCC(c1cccs1)S(=O)(=O)c1cccs1)c1ccc(C(F)(F)F)cc1 (stereo not given)	HTT prom inh inconclusive
CCOc1ccccc1CNC(=O)Cn1nc(N2CCN(c3ccccc3)CC2)ccc1=O	GPR32 ag 61, FH mod inconclusive
COc1ccc(-c2noc(CSc3nc4ccccc4[nH]3)n2)cc1	GPR32 ag 96, HTT prom inh inconclusive
CC(Nc1nc(-c2ccccc2C(F)(F)F)nc2ccccc12)c1ccc(-c2ccccc2)cc1 (stereo not given)	none (no result: GPR32 ag, HTT-AS act, HTT prom inh, FH mod, GALC G270D act)
CC(=O)c1c(C)oc2ccc(N(C(=O)c3ccncc3)S(=O)(=O)c3ccc(C)cc3C)cc12	HTT prom inh 28µM
COc1ccc(-c2cn3nc(N4CCC(C(=O)Nc5cccc(OC)c5)CC4)sc3n2)cc1	GPR32 ag 76
CC(C)(C)c1ccc(C(=O)NNc2ncnc3c2cnn3-c2ccccc2)cc1	GPR32 ag 104
COC(=O)c1c(C)oc2ccc(N(C(=O)c3ccncc3)S(=O)(=O)c3ccc(OC)cc3)cc12	HTT prom inh 2.2µM, FH mod inconclusive
O=C(NCCc1ccc(Cl)cc1)c1ccc(CS(=O)(=O)Cc2ccc(Cl)cc2)o1	none
CCOc1ccc(S(=O)(=O)NCCc2csc3nc(-c4ccc(OC)c(OC)c4)nn23)cc1	none
O=C(O)c1ccc(N2C(=O)/C(=C/c3ccc(-c4ccc([N+](=O)[O-])cc4)o3)C=C2c2ccccc2)cc1	NTMT1 inh inconclusive (no result: GPR32 ag, HTT-AS act, HTT prom inh, GALC G270D act)
Cc1ccc(S(=O)(=O)N2CCCc3cc(NS(=O)(=O)c4ccc(F)c(C)c4)ccc32)cc1	HTT prom inh 25µM, FH mod inconclusive
O=c1c2ccccc2nc2sc(NS(=O)(=O)c3ccc4c(c3)CCC4)nn12	none (no result: GPR32 ag, HTT-AS act, HTT prom inh, FH mod, GALC G270D act)
Cc1ccc(-c2cc(NC(=O)c3ccccc3Cl)on2)cc1	HTT-AS act 4.5µM
CCc1ccc(NC(=O)CN(c2cc(C)cc(C)c2)S(=O)(=O)c2c(C)[nH]c(=O)[nH]c2=O)cc1	GPR32 ag 76
COC(=O)C1=C(C)NC(C)=C(C(=O)OC)C1c1ccccc1[N+](=O)[O-]	GPR32 ag inconclusive, FH mod 16µM!
COc1ccc2c(CNCc3ccc(C)o3)c(C(=O)O)n(Cc3ccccc3C)c2c1	NTMT1 inh inconclusive
Cc1ccc(-n2ncc3c(Nc4cccc(C)c4C)ncnc32)cc1	none
CN1CCN(CCCNc2ncc(Cl)c(-c3cc4c(C(=O)NC5CC5)cccc4s3)n2)CC1	NTMT1 inh 79µM (no result: GPR32 ag, HTT-AS act, HTT prom inh, GALC G270D act)
O=S(=O)(Nc1nc(-c2ccccc2C(F)(F)F)nc2ccccc12)c1ccc(-c2ccnc(C(F)(F)F)c2)cc1	none (no result: GPR32 ag, HTT-AS act, HTT prom inh, FH mod, GALC G270D act)
Cc1nnc(NC(=O)c2nc(S(=O)(=O)Cc3ccccc3)ncc2Cl)s1	GPR32 ag 81, HTT prom inh inconclusive
COc1cc(-c2nc3cccc(C)n3c2Nc2ccc3c(c2)OCCO3)ccc1O	GPR32 ag 61
O=C(Nc1ccccc1)N1CCN(Cc2ccc3ccccc3n2)CC1	none (no result: GPR32 ag, HTT-AS act, HTT prom inh, GALC G270D act)
CCCn1c(=N)c(C(=O)NCC2CCCO2)cc2c(=O)n3cc(C)ccc3nc21 (stereo not given)	GALC G270D act 13µM
